Results on 8 compounds are retold here after PubChem BioAssay.

In experiment [1] the target is Nuclear receptor coactivator 3 (Homo sapiens) (UniProt Q9Y6Q9). The experiment in a line: NCOA3 GAL4-fusion reporter inhibition – cell-based, luminescence, quadruplicate, confirmation (AID 588792;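 active = mean inhibition over 43.08%, the solvent-only control mean plus 3 SD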;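 note: 0% = DMSO treated cells and 100% = gossypol at 36 µM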). As to conditions: HEK293 GAL4-SRC3 luciferase reporter, at 3.6 µM, hits give high values. On the technique in general: In a reporter assay the amount or activity of a reporter protein is the signal.
Sequence of Nuclear receptor coactivator 3 (Homo sapiens) (Q9Y6Q9 whole entry, looked up, the tested form may be a part): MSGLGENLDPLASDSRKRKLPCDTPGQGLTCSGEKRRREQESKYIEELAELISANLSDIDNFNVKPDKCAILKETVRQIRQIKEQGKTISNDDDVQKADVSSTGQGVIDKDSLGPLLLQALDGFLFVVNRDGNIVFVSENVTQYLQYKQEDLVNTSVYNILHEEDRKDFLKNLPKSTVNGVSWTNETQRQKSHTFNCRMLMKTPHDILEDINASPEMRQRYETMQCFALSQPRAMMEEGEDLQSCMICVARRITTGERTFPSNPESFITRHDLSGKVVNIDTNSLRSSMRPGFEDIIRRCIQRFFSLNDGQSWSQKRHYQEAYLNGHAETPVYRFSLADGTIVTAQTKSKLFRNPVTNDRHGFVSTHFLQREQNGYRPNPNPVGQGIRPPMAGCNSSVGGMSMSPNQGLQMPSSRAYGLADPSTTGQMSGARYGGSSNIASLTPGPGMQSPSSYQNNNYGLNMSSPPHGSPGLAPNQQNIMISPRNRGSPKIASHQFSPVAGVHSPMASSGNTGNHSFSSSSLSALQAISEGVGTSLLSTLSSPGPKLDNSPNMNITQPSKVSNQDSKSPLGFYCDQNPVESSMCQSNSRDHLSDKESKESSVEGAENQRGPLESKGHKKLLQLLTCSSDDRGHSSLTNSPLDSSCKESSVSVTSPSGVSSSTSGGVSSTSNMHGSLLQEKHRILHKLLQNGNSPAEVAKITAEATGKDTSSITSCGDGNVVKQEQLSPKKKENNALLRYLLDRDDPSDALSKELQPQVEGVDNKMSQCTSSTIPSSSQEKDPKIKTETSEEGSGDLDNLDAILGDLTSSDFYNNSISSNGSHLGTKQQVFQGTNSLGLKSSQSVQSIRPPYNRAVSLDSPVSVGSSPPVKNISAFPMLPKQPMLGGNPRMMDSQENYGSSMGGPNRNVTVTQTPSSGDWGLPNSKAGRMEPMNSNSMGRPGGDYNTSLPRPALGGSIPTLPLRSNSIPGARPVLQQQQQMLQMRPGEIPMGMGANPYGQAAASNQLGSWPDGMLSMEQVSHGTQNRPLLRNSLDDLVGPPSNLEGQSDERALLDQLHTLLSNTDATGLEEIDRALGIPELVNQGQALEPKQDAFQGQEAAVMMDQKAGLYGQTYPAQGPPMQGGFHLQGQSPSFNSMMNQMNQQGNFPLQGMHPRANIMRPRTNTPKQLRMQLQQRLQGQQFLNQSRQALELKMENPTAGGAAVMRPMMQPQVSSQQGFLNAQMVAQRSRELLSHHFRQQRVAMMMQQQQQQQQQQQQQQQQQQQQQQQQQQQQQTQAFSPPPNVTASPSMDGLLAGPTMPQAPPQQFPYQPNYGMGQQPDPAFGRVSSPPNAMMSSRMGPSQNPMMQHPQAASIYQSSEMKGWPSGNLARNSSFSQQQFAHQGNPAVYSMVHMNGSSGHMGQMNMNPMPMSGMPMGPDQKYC

The test system of experiment [2] is transactivating tegument protein VP16 (Human herpesvirus 1), Gal4-VP16 luciferase reporter. The experiment is described as follows: repression of VP16-driven luciferase reporter – cell-based, luminescence, high throughput, counter-screen for SRC3 inhibitor project (AID 588794). As to conditions: mammalian cells, at 3.6 µM, hits give high values.
The target in experiment [3] is Nuclear receptor coactivator 1 (Homo sapiens) (UniProt Q15788). The experiment is described as follows: NCOA1 GAL4-fusion reporter inhibition – cell-based, luminescence, quadruplicate, confirmation (AID 588820;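 active = mean inhibition above 46.68%, the untreated control wells mean plus 3 SD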;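 note: 0% = DMSO wells and 100% = gossypol 36 µM treated wells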). As to conditions: HEK293 GAL4-SRC1 luciferase reporter, at 3.6 µM, hits give high values.
Sequence of Nuclear receptor coactivator 1 (Homo sapiens) (Q15788 whole entry, looked up, the tested form may be a part): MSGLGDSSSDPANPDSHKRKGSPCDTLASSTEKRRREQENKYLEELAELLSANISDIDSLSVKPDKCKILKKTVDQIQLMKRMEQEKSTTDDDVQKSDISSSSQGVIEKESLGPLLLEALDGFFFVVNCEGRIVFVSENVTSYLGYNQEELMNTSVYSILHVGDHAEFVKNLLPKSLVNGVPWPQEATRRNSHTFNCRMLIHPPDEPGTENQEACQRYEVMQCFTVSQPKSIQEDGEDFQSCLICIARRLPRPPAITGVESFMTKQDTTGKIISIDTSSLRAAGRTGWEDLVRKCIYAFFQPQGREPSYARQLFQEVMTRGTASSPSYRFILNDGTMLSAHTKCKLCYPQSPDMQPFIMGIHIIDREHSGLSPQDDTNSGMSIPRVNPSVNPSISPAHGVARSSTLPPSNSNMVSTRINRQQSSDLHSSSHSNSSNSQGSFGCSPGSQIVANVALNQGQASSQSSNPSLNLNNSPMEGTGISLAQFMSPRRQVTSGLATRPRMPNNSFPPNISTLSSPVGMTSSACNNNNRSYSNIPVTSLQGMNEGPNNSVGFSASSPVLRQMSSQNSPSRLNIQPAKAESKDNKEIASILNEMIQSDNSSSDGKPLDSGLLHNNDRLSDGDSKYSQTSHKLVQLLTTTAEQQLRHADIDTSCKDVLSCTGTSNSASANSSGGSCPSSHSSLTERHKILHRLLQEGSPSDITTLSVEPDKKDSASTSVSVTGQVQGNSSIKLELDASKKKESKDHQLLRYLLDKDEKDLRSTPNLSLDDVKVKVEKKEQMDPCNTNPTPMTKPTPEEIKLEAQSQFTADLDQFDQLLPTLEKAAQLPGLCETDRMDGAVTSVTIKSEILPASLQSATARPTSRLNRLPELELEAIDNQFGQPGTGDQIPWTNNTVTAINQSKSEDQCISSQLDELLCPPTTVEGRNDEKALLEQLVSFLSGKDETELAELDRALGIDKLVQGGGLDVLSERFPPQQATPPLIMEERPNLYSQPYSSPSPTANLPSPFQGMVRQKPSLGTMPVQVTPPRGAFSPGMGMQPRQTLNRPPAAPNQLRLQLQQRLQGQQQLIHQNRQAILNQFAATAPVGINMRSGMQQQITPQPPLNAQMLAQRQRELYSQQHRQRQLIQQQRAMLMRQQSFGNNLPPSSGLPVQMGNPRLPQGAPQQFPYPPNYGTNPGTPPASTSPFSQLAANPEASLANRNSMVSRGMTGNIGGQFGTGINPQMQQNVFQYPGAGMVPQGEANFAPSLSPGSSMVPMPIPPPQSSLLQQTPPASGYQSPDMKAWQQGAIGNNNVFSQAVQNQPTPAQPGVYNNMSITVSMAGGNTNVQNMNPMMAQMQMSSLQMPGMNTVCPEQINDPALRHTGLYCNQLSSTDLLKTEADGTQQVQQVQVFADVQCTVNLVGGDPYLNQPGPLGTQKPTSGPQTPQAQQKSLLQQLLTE
Experiment [4] in a line: repression of VP16-driven luciferase reporter – cell-based, luminescence, high throughput, counter-screen for SRC1 inhibitor project (AID 588824; in the data active = inhibition above about 25%). As to conditions: cell-based VP16 transactivation luciferase luminescence; at 3.6 µM; hits give high values.
A short description of experiment [5]: StAR promoter reporter inhibitors, counter-screen for LRH-1 inverse agonist project, cell-based, luminescence, high throughput (AID 651611; in the data active = inhibition above about 28%). As to conditions: StAR promoter luciferase reporter counterscreen, at 3.6 µM, hits give high values.
Experiment [6] has as its target Nuclear receptor subfamily 5 group A member 2 (Homo sapiens) (UniProt O00482). The experiment is described as follows: NR5A2 activity suppression in reporter cells – cell-based, luminescence, confirmation (AID 651613; in the data active = inhibition above about 42%;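 note: HEK293T cells co-transfected with LRH-1 and StAR promoter luciferase reporter; 0% = vehicle wells and 100% = parental cells lacking receptor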). As to conditions: cell-based LRH-1 luciferase reporter, inverse agonism; at 3.6 µM; hits give high values.
For experiment [7], the target named is Steroidogenic factor 1 (Homo sapiens) (UniProt Q13285). The experiment is described as follows: inverse agonism at SF1 nuclear receptor – cell-based, luminescence, high throughput, counter-screen for LRH-1 inverse agonist project (AID 651614; in the data active = inhibition above about 44%;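 note: cells cotransfected with StAR promoter reporter and SF1 expression vector; 0% = vehicle on cells with receptor and 100% = vehicle on cells lacking receptor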). As to conditions: cell-based SF1 luciferase reporter, at 3.6 µM, hits give high values. Background: The purpose of a counterscreen is to sort out artefacts and off-target activity.
Sequence of Steroidogenic factor 1 (Homo sapiens) (Q13285 whole entry, looked up): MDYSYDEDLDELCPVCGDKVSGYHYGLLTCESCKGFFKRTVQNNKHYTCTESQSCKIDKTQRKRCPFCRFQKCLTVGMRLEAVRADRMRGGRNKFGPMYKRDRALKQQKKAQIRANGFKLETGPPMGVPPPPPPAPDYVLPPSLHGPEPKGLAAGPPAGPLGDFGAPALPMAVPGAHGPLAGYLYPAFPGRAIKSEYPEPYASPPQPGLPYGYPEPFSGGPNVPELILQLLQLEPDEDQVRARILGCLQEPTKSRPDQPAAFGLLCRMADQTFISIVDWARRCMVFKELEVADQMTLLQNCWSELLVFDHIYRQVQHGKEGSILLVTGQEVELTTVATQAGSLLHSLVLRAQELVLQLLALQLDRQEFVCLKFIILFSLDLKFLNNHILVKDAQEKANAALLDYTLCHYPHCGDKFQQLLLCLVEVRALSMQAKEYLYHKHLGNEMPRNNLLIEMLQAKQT

A short description of experiment [8]: compounds suppressing VP16-driven luciferase signal – cell-based, luminescence, high throughput, counter-screen for LRH-1 inverse agonist project (AID 651615; in the data active = inhibition above about 33%). As to conditions: Gal4-VP16 luciferase reporter cells, at 3.6 µM, hits give high values.

A word on the inhibition: it is the relative decrease from the control value, in per cent.

Values without a mark were called inactive. Active and inactive are the calls of the source. Cut-off read from the data, not from the text of the source, unless noted: active = inhibition above about 30%; inactive = the rest.

Sequence of Nuclear receptor subfamily 5 group A member 2 (Homo sapiens) (O00482 whole entry, looked up): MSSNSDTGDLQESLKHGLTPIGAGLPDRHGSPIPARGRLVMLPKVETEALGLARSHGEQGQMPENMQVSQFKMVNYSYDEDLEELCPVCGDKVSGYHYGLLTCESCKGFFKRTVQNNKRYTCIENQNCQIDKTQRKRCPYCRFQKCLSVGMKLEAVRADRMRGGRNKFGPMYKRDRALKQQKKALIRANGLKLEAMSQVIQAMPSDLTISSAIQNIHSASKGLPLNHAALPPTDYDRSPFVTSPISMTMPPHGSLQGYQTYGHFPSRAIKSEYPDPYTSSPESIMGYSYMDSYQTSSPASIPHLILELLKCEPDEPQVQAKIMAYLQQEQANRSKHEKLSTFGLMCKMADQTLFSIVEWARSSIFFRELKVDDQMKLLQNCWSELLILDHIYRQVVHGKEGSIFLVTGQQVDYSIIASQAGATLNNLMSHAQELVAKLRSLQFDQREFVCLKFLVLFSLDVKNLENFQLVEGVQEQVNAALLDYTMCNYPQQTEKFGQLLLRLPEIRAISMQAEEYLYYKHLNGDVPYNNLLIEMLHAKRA

`O=c1[nH]c2ccccc2n1C1CCN(C(CCc2ccccc2)c2nnnn2C2CCCC2)CC1` (stereo unspecified): the inhibition in experiment [1] is 23.4%; in experiment [2], 7.82%; in experiment [3], -2.66%; in experiment [4], 10.8%.
Taken in the same sequence, the figures for `O=c1[nH]c2ccccc2n1C1CCN(C(c2ccnc3ccccc23)c2nnnn2-c2ccc3c(c2)OCCO3)CC1` (stereo unspecified) were 8.29%, 6.76%, -26.3% and 8.7%.
For `CN1CCN(c2ncnc3ccc(Br)cc23)CC1`, in that order: 42.3%, 37.6% (active), 31.2% and 33.4% (active).
Taken in the same sequence, the figures for `Cc1[nH]nc2ccc(-c3cncc(OC[C@@H](N)Cc4c[nH]c5ccccc45)c3)cc12` were 98.5% (active), 97.1% (active), 93.5% (active) and 97.3% (active).
Take `CC1C(OC(=O)CCC(=O)NC(C)(C)CO)O[C@H]2OC3(C)CC[C@H]4[C@H](C)CCC1C24OO3` (stereo partly specified): the inhibition in experiment [1] was 55.9% (active); in experiment [2], 79.9% (active); in experiment [3], 51.9% (active); in experiment [4], 81.2% (active); in experiment [5], 76.2% (active); in experiment [6] it was 101% (active). The inhibition in experiment [7] is 91% (active); in experiment [8], 84% (active).
For `Cc1c2ccncc2c(C)c2c1[nH]c1ccccc12`, the inhibition in experiment [1] was 24%; in experiment [2], 45.9% (active); in experiment [3], 25.6%; in experiment [4], 42.1% (active).
For `CCCc1nc2ccc(Br)cc2c(=O)n1-c1ccc([N+](=O)[O-])c(C(F)(F)F)c1`, in that order: -13%, 11.2%, 13.3% and 14.8%.
For `Cc1cccc(C)c1-n1nnnc1C(c1cc2ccccc2o1)N1CCC(n2c(=O)[nH]c3ccccc32)CC1` (stereo unspecified), in that order: 23.8%, 41.3% (active), 7.31% and 25.9% (active).
